What is called remaining activity is the signal under treatment as a percentage of the control signal.

The structures appear in SMILES notation. A number with no mark means an inactive call. The source made the active and inactive calls. No stated cut-off is given here; in the data, active means remaining activity below about 50%; inactive means the rest.

The target of the test is Phospholipase D1 (Homo sapiens) (UniProt Q13393). As to the kind of experiment: PLD1 inhibitors in cells, Calu-1 cells, single concentration (AID 602144).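 Further: tested at 200 nM.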 The conditions noted are these: cellular PLD1 activity, stronger effect = lower value.
Sequence of Phospholipase D1 (Homo sapiens) (Q13393 whole entry, looked up): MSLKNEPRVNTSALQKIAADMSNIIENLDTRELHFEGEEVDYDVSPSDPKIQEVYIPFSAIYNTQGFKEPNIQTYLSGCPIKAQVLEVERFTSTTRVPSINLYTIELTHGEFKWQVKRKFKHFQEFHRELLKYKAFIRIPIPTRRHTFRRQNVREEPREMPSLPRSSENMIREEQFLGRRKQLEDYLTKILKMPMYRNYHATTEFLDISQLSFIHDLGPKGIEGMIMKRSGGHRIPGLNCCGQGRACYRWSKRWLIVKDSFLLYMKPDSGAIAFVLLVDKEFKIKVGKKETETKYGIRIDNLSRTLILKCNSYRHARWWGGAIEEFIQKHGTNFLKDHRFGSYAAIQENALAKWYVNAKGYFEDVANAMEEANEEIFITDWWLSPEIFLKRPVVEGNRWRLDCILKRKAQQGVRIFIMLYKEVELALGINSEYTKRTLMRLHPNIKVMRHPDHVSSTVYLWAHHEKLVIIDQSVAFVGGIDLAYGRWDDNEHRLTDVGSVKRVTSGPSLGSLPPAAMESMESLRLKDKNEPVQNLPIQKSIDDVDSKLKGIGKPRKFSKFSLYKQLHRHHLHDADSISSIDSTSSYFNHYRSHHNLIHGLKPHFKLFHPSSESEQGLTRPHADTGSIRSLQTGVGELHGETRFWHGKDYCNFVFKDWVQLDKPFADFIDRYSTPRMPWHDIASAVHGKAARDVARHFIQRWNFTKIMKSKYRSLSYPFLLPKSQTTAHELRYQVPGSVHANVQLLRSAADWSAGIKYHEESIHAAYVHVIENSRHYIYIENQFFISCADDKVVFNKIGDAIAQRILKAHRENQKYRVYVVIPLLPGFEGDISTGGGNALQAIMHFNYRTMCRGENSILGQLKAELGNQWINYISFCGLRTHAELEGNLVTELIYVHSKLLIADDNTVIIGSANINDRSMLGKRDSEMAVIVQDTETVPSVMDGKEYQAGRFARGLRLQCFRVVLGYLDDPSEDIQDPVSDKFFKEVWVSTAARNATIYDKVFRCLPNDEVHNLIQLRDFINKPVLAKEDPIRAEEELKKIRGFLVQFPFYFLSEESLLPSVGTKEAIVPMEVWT
Sequence of Phospholipase D1 (Homo sapiens) (Q13393 whole entry, looked up): as above
Turning to `O=C(NCCN1CCC(n2c(=O)[nH]c3ccccc32)CC1)c1ccc(Cc2ccccc2)cc1`, the remaining activity was 91.5%.
Turning to `Cc1ccc(C(=O)NCCN2CCN(c3ncccn3)CC2)cc1`, the remaining activity is 84.2%.
With `O=C(NCCN1CCN(c2ncccn2)CC1)c1ccc(Cl)cc1` the figure was 80.9%; with `C[C@H](CN1CCC2(CC1)CNCc1ccccc12)NC(=O)c1cnc2ccccc2c1`, 69%.
For `C[C@@H](CN1CCC(n2c(=O)[nH]c3ccccc32)CC1)NC(=O)c1ccc(C(F)(F)F)cc1`, the remaining activity is 36.5% (active).
In the case of `Cc1ccc(C(=O)N[C@@H](C)CN2CCC(n3c(=O)[nH]c4cc(Br)ccc43)CC2)cc1`, the remaining activity is 13% (active).
With `O=C(NCCN1CCC(n2c(=O)[nH]c3ccc(F)cc32)CC1)c1ccc(C(F)(F)F)cc1` the figure was 19.1% (active); with `O=C(NCCN1CCC(n2c(=O)[nH]c3cc(I)ccc32)CC1)c1ccc(Cl)cc1`, 15.6% (active); with `CC1(C)[C@H]2CC[C@]1(CS(=O)(=O)NCCN1CCC(n3c(=O)[nH]c4ccccc43)CC1)C(=O)C2`, 121%.
As to `C[C@@H](CN1CCC(n2c(=O)[nH]c3ccccc32)CC1)NC(=O)c1ccc(Cl)c(Cl)c1`, the remaining activity is 20.9% (active).
In the case of `CC(C)[C@@H](CN1CCC(n2c(=O)[nH]c3ccccc32)CC1)NC(=O)c1ccc(F)cc1`, the remaining activity was 103%.
On to `O=C(c1ccc2ccccc2c1)N1CCC(n2c(=O)[nH]c3cc(Cl)ccc32)CC1`, for which the remaining activity was 77.3%.
With `O=C(NCCN1CCC(C(=O)NCCCN2CCOCC2)CC1)c1ccc2ccccc2c1` the figure was 68.3%.

The values above are taken from PubChem BioAssay AID602144 (Vanderbilt Specialized Chemistry Center, 2011).
